Measurements from PubChem BioAssay (NCI).
This is part of a sample that, as a whole, favours compounds with a hit. Of some 83,000 tested, about 20% had one in any assay.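 Note: values are percent growth. 100 is the growth of untreated cells, values between 100 and 0 indicate rising inhibition; between -100 and 0 indicates cell death.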 The source made the active and inactive calls.

The molecules below were run on NCI-H460 lung (assay: NCI-60 one-dose screen, 48 h (100 = growth as untreated, 0 = no growth, -100 = all killed)). Details: 10 µM.
Procedure: Growth inhibition of the NCI-H460 human Non-Small Cell Lung tumor cell line is measured as a screen for anti-cancer activity. Cells are grown in 96 well plates and exposed to the test compound for 48 hours. Compounds are tested at a single concentration, which is 10^-5 M for most compounds. The reported endpoint is percent growth (GI% or GIPRCNT), where numbers from 0 - 100% represent growth inhibition, and numbers from -100% - 0 represent cell death. For example, a value of 40 represents 60% growth inhibition. A value of 0 means no net growth occurred over the course of the experiment. A value of -40 indicates 40% of cells at the beginning of the experiment died by the end of the experiment. A value of -100 means all cells are dead at the end of the experiment.
NCI-60 Human Tumor Cell Lines Screen was performed using the standard one-dose NCI protocol, which is described in more detail at https://dtp.cancer.gov/discovery_development/nci-60/default.htm.
Compounds with GIPRCNT values below 10 were considered active. Activity score was based on GIPRCNT using the following formula: […]
Score is 0 for GIPRCNT values of 100 or above, 50 for GIPRCNT values of 0, and 100 for GIPRCNT values of -100.
For `O=c1oc2ccc(-c3ccc(F)cc3F)cc2c(=O)n1-c1ccc(Cl)c(C(F)(F)F)c1`, the growth was 8.48% (active).
`Nc1nc(-c2ccccc2)cs1` was tested, and the growth was 73.2% (inactive).
For `N#Cc1c(NC(=O)c2ccc(C(F)(F)F)cc2C(F)(F)F)sc2c1CCC(=O)C2`, the growth was 12% (inactive).
For `O=C(c1ccc(Cl)cc1)C1[C@H](c2ccccc2Br)[C@@H](c2ccccc2)NC12C(=O)Nc1ccc(Br)cc12` (stereo not given in full), the growth was 2.66% (active).
With `CC(=O)Nc1ccc(-c2cn(-c3cccc(C(=O)Nc4cc(CN5CCOCC5)cc(C(F)(F)F)c4)c3)nn2)cn1` the growth was -65.3% (active).
In the case of `N#Cc1c(Cl)nc(SCc2ccc(F)cc2)nc1-c1ccc(F)cc1`, the growth is reported as 103% (inactive).
In the case of `O=C(CSc1nnc(-c2ccc3nc(-c4ccccc4)[nH]c3c2)o1)Nc1ccc(Br)cc1`, the growth is reported as 6.71% (active).
With `CC1=C(c2cc(-c3ccc(Cl)cc3)c(C#N)c(N)n2)C(c2ccccc2)NC(=S)N1` (stereo not given) the growth was 82.6% (inactive).
With `O=C1Nc2ccc(F)cc2/C1=C/c1cccc(OCc2ccccc2)c1` the growth was 7.06% (active).
In the case of `COC1=C[C@]23CCC(=O)N2CCc2cc4c(cc2[C@@H]3[C@@H]1OC(=O)CCCC(C)C)OCO4`, the growth is reported as 17.4% (inactive).
For `C=C1CCC2C3(C)COC(c4c(F)cccc4F)OC3CCC2(C)C1CC(O)C1=CCOC1=O` (stereo not given), the growth was 89.2% (inactive).
With `CCOC(=O)CNC(=O)CN(Cc1ccccc1)C(=O)[C@@]1(C)CCC[C@]2(C)[C@H]3C[C@H]4C(C(C)C)=C[C@]3(CC[C@H]21)[C@@H]1C(=O)OC(=O)[C@@H]14` the growth was 61.1% (inactive).
In the case of `CCCn1c(=O)c2[nH]c(-c3ccc(OCc4nc5ccc(C(F)(F)F)cc5[nH]4)cc3)nc2n(CCC)c1=O`, the growth is reported as 41.4% (inactive).
In the case of `COc1ccc(CN2[C@@H](C(=O)NCc3ccc(C(=O)NO)cc3)Cc3c([nH]c4ccccc34)[C@@H]2C)cc1`, the growth is reported as 11.7% (inactive).
For `O=C1Nc2cc(Cl)ccc2/C1=C/c1ccc(OCc2ccc(Br)cc2F)cc1`, the growth was -81.5% (active).
For `O=C(N=Nc1c(O)[nH]c2ccc(Br)cc12)c1ccc2nc(-c3ccccc3)[nH]c2c1`, the growth was -73.5% (active).
`Cc1cc2c(c(O)c1Br)-c1ncoc1C(=O)[C@]1(C)CC[C@H](C(C)C)[C@H]21` was tested, and the growth was 18.4% (inactive).
`COc1cc(Cn2c(C(F)(F)F)cc3c(Cl)ncnc32)ccn1` was tested, and the growth was 2.75% (active).
In the case of `COc1ccc(/C=C/C(=O)c2ccc(S(=O)(=O)NCCNc3nc(Nc4ccc(F)cc4)nc(N(C)C)n3)cc2)cc1`, the growth is reported as 15.1% (inactive).
With `O/N=C(\CSc1nnc(-c2c[nH]c3ccccc23)n1-c1ccccc1)c1ccc(Br)cc1` the growth was -21.9% (active).
In the case of `O=C(c1ccc(Cl)cc1)C1[C@H](c2ccc(Br)cc2)[C@@H](c2ccccc2)NC12C(=O)Nc1ccc(Br)cc12` (stereo not given in full), the growth is reported as -62.5% (active).
`CC1(C)CC[C@]2(C(=O)NCCCNCCCCNCCCN)CC[C@]3(C)C(=CC[C@@H]4[C@@]5(C)Cc6c([nH]c7ccccc67)C(C)(C)[C@@H]5CC[C@]43C)[C@H]2C1` was tested, and the growth was 96.5% (inactive).
In the case of `C#CCNC(=O)CCC(=O)OC[C@]12CC[C@@H](C(=C)C)[C@@H]1C1CC[C@@H]3[C@@]4(C)CCCNC(C)(C)[C@@H]4CC[C@@]3(C)[C@]1(C)CC2` (stereo not given in full), the growth is reported as -74% (active).
For `O=C(CNc1nc(-c2ccccc2)cs1)Nc1ccc([N+](=O)[O-])cc1`, the growth was 35% (inactive).
In the case of `O=C1Nc2ccc(Cl)cc2/C1=C/c1ccc(OCc2ccc(Br)cc2F)cc1`, the growth is reported as 7.07% (active).
`O=c1oc2ccc(-c3ccc(F)cc3F)cc2c(=O)n1-c1ccc(F)cc1` was tested, and the growth was 2.62% (active).
With `CCCCOc1ccc(Nc2nc3ccccc3nc2Nc2ccc(OCCCC)cc2)cc1` the growth was 60.1% (inactive).
For `COc1cccc(COc2ccc(/C=C3\Oc4cc(O)ccc4C3=O)cc2)c1`, the growth was 27.4% (inactive).
In the case of `COc1ccc(C(=O)CSc2nnc(-c3c[nH]c4ccccc34)n2-c2ccccc2)cc1`, the growth is reported as 65.5% (inactive).
With `CCOC(=O)CNC(=O)CN(Cc1ccccc1)C(=O)[C@@]1(C)CCC[C@]2(C)[C@H]3CC4C(C(C)C)=C[C@]3(CC[C@H]21)[C@@H]1C(=O)CCC(=O)[C@H]41` the growth was 65% (inactive).
`Brc1ccc(/C=C/c2n(Cc3ccc4ccccc4c3)c3ccccc3[n+]2Cc2ccc3ccccc3c2)cc1` was tested, and the growth was -66.2% (active).
With `COc1cccc(C(N)=Nc2ccc(OCCCCCCn3cncn3)cc2)c1` the growth was 28.1% (inactive).
For `COc1nccnc1NS(=O)(=O)c1ccc(NC2=C(Cl)C(=O)c3nc(C)ccc3C2=O)cc1`, the growth was 118% (inactive).
`Cc1ccc(C(=O)NNC(=O)CSc2nc3ccccc3c(=O)[nH]2)cc1` was tested, and the growth was 108% (inactive).
With `COc1ccc2[nH]c(=O)c(CSc3ccc(Nc4nccc(-c5ccc(Cl)cc5)n4)cc3)cc2c1` the growth was 112% (inactive).
For `Cc1cc(C(F)(F)F)ccc1C(=O)Nc1sc2c(c1C#N)CCC(=O)C2`, the growth was 4.71% (active).
With `COc1ccc2[nH]c(O)c(N=NC(=O)COc3ccc(NC(=O)Nc4ccc(Cl)cc4)cc3)c2c1` the growth was -48.6% (active).
With `Cc1ccc(F)cc1N/C=c1\s/c(=C(\C#N)C(=O)Nc2ccccc2)n(-c2ccccc2)c1=O` the growth was 71.7% (inactive).
In the case of `Cc1ccc([N+](=O)[O-])c(C(=O)Nc2ccc(-c3ccc4c(c3)NC(=O)/C4=C\c3ccc[nH]3)cc2)c1`, the growth is reported as 0.658% (active).
For `Nc1nc2c(F)c(F)c(F)c(F)c2s1`, the growth was 107% (inactive).
